Calb FLC – affects C. albicans growth with fluconazole | C. albicans CaCi-2 (fluconazole-resistant clinical isolate) + fluconazole, Alamar Blue growth, 48 h | 300,000 tested, 0.57% active | growth inhibition, % (no concentration beside the values) | AID 1979;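 active means growth inhibition above about 58% in most replicates, limit read from the data, passing the limit was not always enough; inconclusive means exactly half the replicates above a set limit; inactive means most replicates below a set limit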;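 further: all wells also contain fluconazole at 8 µg/ml as a sub-toxic cotreatment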
PP1 counter – PP1-alpha (human) inhibition in PP5 counter-screen; purified PP1alpha, OMFP fluorescence; inhibition, % at 6.7 µM; 320,000 tested, 0.9% active;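 active means inhibition above the mean inhibition of all tested compounds plus 3 SD, computed separately for each screening campaign, cut at about 15% in these data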
Target sequence (P62136 whole entry, looked up): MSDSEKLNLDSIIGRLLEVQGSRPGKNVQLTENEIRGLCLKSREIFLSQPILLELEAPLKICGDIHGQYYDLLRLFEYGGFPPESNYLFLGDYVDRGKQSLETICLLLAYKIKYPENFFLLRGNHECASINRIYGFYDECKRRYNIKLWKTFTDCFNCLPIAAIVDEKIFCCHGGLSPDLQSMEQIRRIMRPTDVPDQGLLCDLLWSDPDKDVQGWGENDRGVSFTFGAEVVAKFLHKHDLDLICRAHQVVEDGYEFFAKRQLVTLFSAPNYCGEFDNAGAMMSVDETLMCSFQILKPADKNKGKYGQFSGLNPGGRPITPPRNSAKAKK
ALR H2O2 inh – blocks human ALR sulfhydryl oxidase activity; purified ALR, DTT oxidation, H2O2 HRP-luminol luminescence; P55789; 290,000 tested, 3.8% active; inhibition, % (no concentration beside the values);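 active means mean replicate inhibition above about 79%, with every replicate also reaching it, limit read from the data; inconclusive means only one of the two criteria met; inactive means mean below limit and not every replicate reaching it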
Target sequence (P55789 whole entry, looked up): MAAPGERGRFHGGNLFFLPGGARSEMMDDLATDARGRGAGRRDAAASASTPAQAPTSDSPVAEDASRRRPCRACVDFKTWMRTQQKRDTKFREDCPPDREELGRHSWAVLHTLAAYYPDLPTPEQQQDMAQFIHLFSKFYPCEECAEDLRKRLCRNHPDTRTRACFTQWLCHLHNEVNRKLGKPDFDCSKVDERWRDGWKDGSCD
PP5 primary – inhibitors of human protein phosphatase 5 (PP5) | purified PP5c, OMFP substrate fluorescence | inhibition, % at 6.7 µM | 320,000 tested, 0.18% active;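 active means inhibition above the campaign's mean inhibition across all tested compounds plus 3 SD, cut at about 9.5% in these data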
CSC inhib – cancer stem cell inhibition. cancer stem cell-like cells viability, luminescence. inhibition, % at 7.5 µM. 300,000 tested, 1.1% active; in the data active means inhibition above about 75%; inconclusive means no clear call, values can overlap the other calls; tested in HMLE shEcad cells
Numbers stand for hits; n = inactive; u = inconclusive; x = not tested or not shown. This is a sample that favours compounds with a hit; in the whole collection about 5.4% have one here.

SMILES	Calb FLC	PP1 counter	ALR H2O2 inh	PP5 primary	CSC inhib
O=C(Cc1cccs1)NCc1cccc(Cl)c1	n	x	n	x	n
Cc1ccc(C(=O)NCCCNC(=O)c2ccccn2)cc1	n	n	n	n	n
CC(=O)c1ccc(NC(=O)N2CCN(c3ccc(C)cc3)C(C)C2)cc1 (centres undefined)	n	n	96	n	n
COc1cc(/C=N/N2C(=O)C3C4C=CC(CC4)C3C2=O)ccc1O (centres undefined)	n	n	90.2	n	n
CCC(C(=O)Nc1cc(Cl)c(OC)cc1OC)c1ccccc1 (centres undefined)	n	n	n	n	n
CC(=O)Nc1ccc(SCC(=O)N(C)CC(=O)Nc2ccccc2Cl)cc1	x	x	98	x	n
O=S(=O)(NC1CCCCC1Nc1ccc(Cl)cc1)c1ccccc1 (centres undefined)	n	n	u	n	n
Cc1ccc(C(=O)NC2CCc3ccccc3C2=O)cc1 (centres undefined)	n	n	n	n	n
COCCN(CCOC)S(=O)(=O)c1ccc(C(=O)Nc2nc(-c3ccncc3)cs2)cc1	x	n	n	n	n
Cc1ccccc1-c1nc(CS(=O)(=O)CC(=O)NC2CCCC2)c(C)o1	n	n	n	n	n
CCOC(=O)CCS(=O)(=O)c1nc(-c2ccccc2)cc(C(F)(F)F)n1	n	n	87	n	100
CCOC(=O)C(Sc1nn(C)c(=S)s1)C(C)=O (centres undefined)	n	n	93.8	n	n
O=C(N/N=C/c1cccnc1)c1cc(O)c(O)c(O)c1	n	n	97	n	n
Cc1cc(NC(=O)CSc2nc(=O)n(CCN(C)C)c3c2CCCC3)no1	n	n	n	n	n
O=C(c1cc(Cl)nc2ccccc12)N1CCN(S(=O)(=O)c2cccc(C(F)(F)F)c2)CC1	n	n	n	n	n
Nc1c(C(=O)NCc2ccco2)nnn1Cc1ccccc1	n	n	n	n	n
COc1cc(/C(C)=N/N2CCN(Cc3ccc(C)cc3)CC2)ccc1O	n	n	89	n	n
O=C(CSc1nc2ccc([N+](=O)[O-])cc2[nH]1)NC1CCCCC1	u	n	n	n	n
Cc1ccc2nc(NC(=O)c3ccc(NS(=O)(=O)c4cccs4)cc3)sc2c1	n	n	x	n	104
O=C(O)c1ccccc1NS(=O)(=O)c1cccc(-n2sc3ccccc3c2=O)c1	n	n	98	n	n
Cc1ccc(S(=O)(=O)N2CCOCC2)cc1NC(=O)COC(=O)c1ccc(Br)cc1	x	x	n	x	x
CN(C)c1ccncc1C(=O)Nc1ccc(F)cc1F	n	n	n	n	n
COc1ccccc1-n1c(C)cc(SC)c(C(C)=O)c1=S	86	n	x	n	n
CCc1cc(=O)[nH]c(SCc2cccnc2)n1	n	n	98	n	n
Cc1ccc(N2C(=O)c3cccc4c([N+](=O)[O-])ccc(c34)C2=O)c2cccnc12	n	n	x	n	n
SMILES	Calb FLC	PP1 counter	ALR H2O2 inh	PP5 primary	CSC inhib
CC(=O)O/N=C/c1c(N2CCOCC2)n(C)c2ccccc12	99	n	n	n	n
Cn1c(C(=O)NC2CC2)cc2c(=O)n(C)c3ccccc3c21	n	n	n	n	n
N#CCC(=O)Nc1ccc(C(=O)NCc2cccc(Cl)c2)cc1	n	n	98	n	n
Cc1ccc2nc(N3C(=O)C(O)=C(C(=O)c4cc5ccccc5o4)C3c3cccs3)sc2c1 (centres undefined)	n	n	n	n	n
Cc1ccc(C(=O)NCCc2nnc3ccc(SCC(=O)N4CCCCC4)nn23)cc1	n	n	89.3	n	n
Nn1c(SCC(=O)Nc2ccc3c(c2)OCO3)nncc1=O	n	n	98.3	n	n
COc1ccccc1N1CCN(/N=C/c2cc(OC)c(O)c(OC)c2)CC1	n	n	99	n	n
Cc1cccc(NC(=O)c2nc[nH]c2C(=O)NCCN(CCNC(=O)c2[nH]cnc2C(=O)Nc2cccc(C)c2)CCNC(=O)c2[nH]cnc2C(=O)Nc2cccc(C)c2)c1	x	x	n	x	n
COc1ccc(NC(=O)c2cc(-c3cc(C)cc(C)c3O)n[nH]2)cc1Cl	n	n	n	n	99
O=C(C[C@H]1C(=O)N(Cc2ccccc2)C[C@@H]1Cc1ccccc1)Nc1ccccc1	n	n	n	n	n
COc1ccc(NC(=S)NNc2ccc(S(=O)(=O)Nc3ccccc3C(=O)O)cc2[N+](=O)[O-])cc1	n	n	99	n	n
CCc1ccc(-n2c(=O)c3ccc(C(=O)NCCc4ccccc4)cc3n(CC(N)=O)c2=O)cc1	n	n	n	n	n
Cc1ccc(CNC(=O)CC(C)S(=O)(=O)c2ccc3c(c2)NC(=O)CS3)o1 (centres undefined)	n	n	98	n	n
Cc1nn(Cc2ccc(Cl)cc2)c(C)c1N	n	n	94	n	n
CCCCn1c(SCC(=O)NCc2ccco2)nc2ccccc2c1=O	n	n	n	n	n
CC(=O)Nc1ccc(NC(=O)CSc2ccc(C(F)(F)F)cc2[N+](=O)[O-])cc1	n	n	n	n	n
Cc1c(N2C(=O)/C(=C/C3CC=CCC3)SC2=S)c(=O)n(-c2ccccc2)n1C (centres undefined)	n	n	98.5	n	n
COc1ccc(N2CCN(C(=O)NCc3ccc(OC)c(Cl)c3)CC2)cc1	n	n	n	n	n
COc1cccc2[nH]c3c(N4CCCCC4)ncnc3c12	n	n	n	n	n
N=C1C(c2nc(-c3ccc(Cl)cc3)cs2)=C(O)CN1CCCN1CCOCC1	n	n	98	n	n
O=C(/C=C/Nc1ccc(F)cc1F)c1cccs1	n	n	n	n	n
CCc1cc(=O)[nH]c(SCc2ccc(C)cc2)n1	n	n	n	n	n
O=C(CN1C(=O)c2ccccc2C1=O)c1ccc(F)cc1	n	n	n	n	n
O=C(NCC1CCCO1)c1ccc2c(c1)N(Cc1ccc(F)cc1)CCS2 (centres undefined)	n	n	98.6	n	n
CC(=O)Nc1cccc(NC(=O)CSc2nc(=O)n(CCN3CCOCC3)c3c2CCC3)c1	n	n	97	n	n
SMILES	Calb FLC	PP1 counter	ALR H2O2 inh	PP5 primary	CSC inhib
O=C(Oc1coc(CSc2nnc(NC(=O)C3CC3)s2)cc1=O)c1ccccc1	n	n	n	n	n
Oc1c(C=NCc2ccncc2)sc2ccccc12	n	n	83	n	n
CCCCCCCCCCCCN1[C@@H](CC(=O)O)c2cc(F)ccc2S1(=O)=O	n	16	98	n	n
COc1cc2c(cc1OC)[C@H](C)N(C(=O)CSc1nc(O)c(C(C)C)c(=O)[nH]1)CC2	n	n	x	n	n
O=C(COC(=O)c1ccccc1C(=O)c1ccccc1)NCCc1ccc(Cl)cc1Cl	n	n	n	n	n
CSc1ccc(NC(=O)c2cccnc2)cc1C#N	n	n	n	n	n
CCCC(=O)NC(c1ccco1)c1cc([N+](=O)[O-])c2cccnc2c1O (centres undefined)	109	n	n	n	77
O=C(Nc1cnn(Cc2ccc(F)cc2)c1)c1cc2nc(-c3ccco3)cc(C(F)(F)F)n2n1	n	n	n	n	n
Cc1cc(O)c(C(C)C)cc1N=Cc1cc([N+](=O)[O-])ccc1O	n	n	n	n	n
Cc1nnc(SCC(=O)c2ccc(S(=O)(=O)N3CCOCC3)cc2)n1-c1ccccc1	n	n	94	n	n
CC1CCc2c(sc(NC(=O)c3ccc(Cn4cc([N+](=O)[O-])cn4)o3)c2C#N)C1 (centres undefined)	n	n	n	n	n
CS(=O)(=O)N1CCN=C1SCc1cccc(F)c1	n	n	80.8	n	n
O=C(CNC(=O)c1ccccc1F)OCc1csc(-c2ccccc2)n1	n	n	99	n	n
CN(C)c1ccc(NC(=O)CSc2nc3c(c(=O)[nH]2)CCCC3)cc1	n	n	96.2	n	n
COc1ccc2ccccc2c1/C=N\NC(=O)c1cccnc1	n	n	n	n	n
